Measured values as given in PubChem BioAssay (NCI).
Compounds without any hit were thinned out: in the full panel of roughly 83,000, 20% have a hit.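 48-hour exposure, single concentration, 96-well plates; percent growth endpoint where 0 means no net growth. Active: below 10.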 A number with no mark means an inactive call. Active and inactive are the calls of the source.

How the values were obtained:
Assay in all cases: NCI-60 one-dose screen, 48 h (100 = growth as untreated, 0 = no growth, -100 = all killed)
Conditions in all cases: 10 µM unless noted
[1] = test system: NCI-H23 lung
[2] = test system: NCI-H226 lung
[3] = test system: NCI-H322M lung
[4] = test system: HOP-62 NSCLC
[5] = test system: NCI-H460 lung
[6] = test system: HOP-92 NSCLC
[7] = test system: NCI-H522 lung
[8] = test system: A549/ATCC NSCLC
[9] = test system: 786-0 renal
[10] = test system: COLO 205 colon
[11] = test system: DU-145 prostate
[12] = test system: K-562 leukemia
[13] = test system: MALME-3M melanoma
[14] = test system: MDA-MB-231 breast
[15] = test system: RXF 393 renal
[16] = test system: SF-268 CNS
[17] = test system: SF-295 CNS
[18] = test system: SF-539 CNS
[19] = test system: UACC-257 melanoma
[20] = test system: M14 melanoma

Row | SMILES | growth [1] [%] | growth [2] [%] | growth [3] [%] | growth [4] [%] | growth [5] | growth [6] | growth [7] [%] | growth [8] [%] | growth [9] [%] | growth [10] [%] | growth [11] [%] | growth [12] [%] | growth [13] | growth [14] [%] | growth [15] | growth [16] [%] | growth [17] [%] | growth [18] | growth [19] [%] | growth [20]
1 | CCCCCCCCN(CCCCCCCC)CC(O)c1cc(-c2ccccc2)nc2ccc(OC)cc12 (stereo not given) | 67.1 | 88.1 | 106 | 95.4 | 98.9% | 70.1% | 77.5 | 78.6 | 82.6 | 85.7 | 82.6 | 52.2 | 91.3% | 63.7 | 90.2% | 38.3 | 93.8 | 0.739% (active) | 83.2 | 24.7%
2 | CCn1c(C)nc([N+](=O)[O-])c1Sc1nc(N)nc2nc[nH]c12 | 28.8 | 44.3 | 50.9 | 24.9 | 10.7% | 54.9% | 42.6 | 53.9 | 24.6 | 67.9 | 24.4 | 17.3 | 53.2% | 42.3 | 36% | 31.3 | 23.8 | 26.7% | 39.7 | 8.02% (active)
3 | COc1ccc(-c2c(C#N)cnc(N)c2-c2nc3cc(C)c(C)cc3[nH]2)cc1 | 44.9 | 99.3 | 38.2 | 57 | 36% | 68% | 45.6 | 27.2 | 25.8 | 68.7 | 37.4 | 51.6 | 45.9% | 53.4 | 56.6% | 57.1 | 27.3 | 92% | 70 | 51.2%
4 | O=C(NCCNc1nccc(-c2c(-c3cccc(O)c3)nc3sccn23)n1)c1ccc(N2CCOCC2)c(C(F)(F)F)c1 | 85.4 | 69.5 | 102 | 96.7 | 66.9% | 38.9% | 74.4 | 64.1 | 60.1 | 43.4 | 94.9 | 63 | -4.27% (active) | 64.9 | 57.6% | 79.1 | 67.5 | 77.8% | 15.8 | 19.1%
5 | CCCCOc1nc2ccc(Cl)cc2cc1/C=C/C(=O)/C=C/c1ccc(Cl)cc1 | 79.8 | 92.9 | 95.7 | 101 | 103% | 87.1% | 74.8 | 84.4 | 94.1 | 62 | 84.7 | 57 | 104% | 86.5 | 41.6% | 81 | 79.5 | 100% | 84 | 18%
6 | O=C(Nc1ccc(-n2cc(-c3ccncc3)c(-c3ccc(O)c(Cl)c3)n2)cc1)c1cc(C(F)(F)F)cc(C(F)(F)F)c1 | 82 | 93.7 | 75.2 | 81.2 | 45% | 6.71% (active) | 62.8 | 54.8 | 53.1 | 82.6 | 65 | 36.7 | 77.7% | 21.3 | -21.1% (active) | 56 | 31 | 57.7% | 77.1 | 30.2%
7 | Cc1c(Cl)ccc2c(C(=O)Cl)cc(-c3ccccc3)nc12 | 98.8 | 90.8 | 103 | 85.4 | 98.2% | 93.5% | 95.1 | 92.9 | 97.1 | 111 | 101 | 97.1 | 104% | 97 | 110% | 102 | 94.7 | 100% | 87.9 | 98.1%
8 | O=c1c2ccccc2[nH]n1Cc1ccc2c(c1)OCO2 | 106 | 92.6 | 97.6 | 97.1 | 0.543% (active) | 90.2% | 99.4 | 99.6 | 93.3 | 116 | 112 | 95.9 | 100% | 114 | 103% | 101 | 104 | 98.1% | 97 | 104%
